In PubChem BioAssay (NCATS):
Several values for one entry are separate records, joined by “and”; a condition that tells them apart may be missing. Identical values can stand only once. Results filed as inconclusive are left out. Activity calls are given as the source filed them. Unless noted, the call rests on the fitted dose curve; in most records, active means well fitted curve in the direction sought with a large enough effect; inconclusive means small, poorly fitted or top-dose-only effect, or another doubt; inactive means no such curve, though single readings can be large; an effect the other way counts as inactive or inconclusive.

Columns and labels:
[1] = qHTS assay for small molecule agonists of the antioxidant response element (ARE) signaling pathway measured by Nrf2-dependant transcriptional activity (AID 720636; active means well fitted curve in the direction sought with a large enough effect in the repeat runs; an effect the other way counts as inactive or inconclusive;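 further: HepG2 cells with an ARE-driven luciferase reporter; % of control where 0% means no effect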)
Outline: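 ONE-Glo luminescence, read 30 min after reagent addition at room temperature, reflected ARE reporter activity in HepG2 cells that had been incubated with compound for 16 hr at 37 C in 1% dialyzed FBS.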

[2] = qHTS assay for small molecule agonists of the antioxidant response element (ARE) signaling pathway measured by Nrf2-dependant transcriptional activity - cell viability counter screen (AID 720653; active means well fitted curve in the direction sought with a large enough effect in the repeat runs; an effect the other way counts as inactive or inconclusive; further: on the % scale 0 is the no-effect control and ±100 the full control effect); conditions: ARE-bla HepG2 viability, CellTiter-Glo ATP luminescence, 16 h; active compounds read low
Outline: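 ARE-bla HepG2 cells treated with compounds for 16 h at 37C; this counter screen measures viability as intracellular ATP by CellTiter-Glo luminescence after 30 min at room temperature.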

[3] = qHTS Assay for Identifying Gametocytocidal Compounds (AID 743244);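 further: on the % scale 0 is the no-effect control and ±100 the full control effect; actives lower the fluorescent signal which means gametocytes are killed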; conditions: P. falciparum 3D7 stage III-V gametocytes, alamarBlue, 72 h; max response: active compounds read low
Outline: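 Late gametocytes (III–V), P. falciparum 3D7; 72 h drug, then 24 h alamarBlue; resazurin reduction read by fluorescence.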

[4] = qHTS assay for cell viability of HEK293 cells (AID 743288); conditions: ATP luminescence (CellTiter-Glo), 18 h, active compounds read low; further: on the % scale 0 is the no-effect control and ±100 the full control effect; nearly all actives have a fitted effect of over 50% in size
Outline: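 Quantitative high-throughput screen: compounds were pinned onto parental HEK293 cells (2,000 per well) after a minimum 5 h settling at 37 C, incubated 18 h at 37 C, and intracellular ATP measured by luciferase luminescence.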

[5] = qHTS assay for cell viability of the p53RE-bla HCT-116 cell line (AID 743292); further: on the % scale 0 is the no-effect control and ±100 the full control effect; nearly all actives have a fitted effect of over 55% in size
Outline: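 After plating at 4,000 cells per well and a 5 h rest at 37 C, HCT-116 cells carrying p53RE-bla received test chemicals in DMSO. Sixteen hours later at 37 C, CellTiter-Glo was added and luminescence recorded following 30 min at room temperature.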

[6] = qHTS for Activators of Parkin Expression: LOPAC Validation Assay (FLuc Reporter) (AID 720573;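 further: 0% = DMSO and 100% = positive control compounds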)
Outline: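 A neuronal cell line harbouring FLuc and NLuc reporters behind the Parkin promoter was exposed to compounds for 24 h. Firefly luciferase signal, measured after 10 min with detection reagent, was scaled to DMSO and positive-control wells.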

[7] = molecular target: T1, Hexokinase-4 (Homo sapiens) + Glucokinase regulatory protein (Homo sapiens) (UniProt P35557+Q14397); experiment: qHTS assay for inhibitors of recombinant human GCK-GKRP interaction: Diaphorase-coupled assay (AID 743205)
Outline: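 Inhibitors of the GCK–GKRP complex relieve GKRP suppression of GCK, detected through a G6PDH–diaphorase cascade reducing resazurin. Human GST-GCK and FLAG-GKRP are used at 10 nM with 5 mM glucose and 0.4 mM ATP.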

[8] = molecular target: T1, Hexokinase-4 (Homo sapiens) + Glucokinase regulatory protein (Homo sapiens); experiment: qHTS assay for inhibitors of recombinant human GCK-GKRP interaction: ADP-Glo assay (AID 743206);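 further: plate controls were DMSO plus enzyme for no effect and no enzyme for full effect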
Outline: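 Pin-transferred compounds meet a 15 nM GST-GCK/15 nM FLAG-GKRP/2 uM S6P mix (dispense concentrations). ATP is then added to 0.4 mM final with 5 mM glucose, and the reaction runs 60 min at room temperature. ADP is quantified luminescently.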

[9] = molecular target: T1, Hexokinase-4 (Homo sapiens) + Glucokinase regulatory protein (Homo sapiens); experiment: qHTS assay for inhibitors of recombinant human GCK-GKRP interaction: HTRF assay (AID 743207);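 further: 0% = DMSO with GCK present and -100% = DMSO wells lacking GCK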
Outline: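 Steps: dispense GCK–GKRP complex (5 nM each, GST- and FLAG-tagged) with 2 uM S6P; pin in compounds; add XL665/Eu-cryptate-labelled antibodies; incubate 60 min at room temperature; read time-resolved FRET at 665 and 615 nm.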

Measured: max response

T1 sequence (P35557 whole entry, looked up): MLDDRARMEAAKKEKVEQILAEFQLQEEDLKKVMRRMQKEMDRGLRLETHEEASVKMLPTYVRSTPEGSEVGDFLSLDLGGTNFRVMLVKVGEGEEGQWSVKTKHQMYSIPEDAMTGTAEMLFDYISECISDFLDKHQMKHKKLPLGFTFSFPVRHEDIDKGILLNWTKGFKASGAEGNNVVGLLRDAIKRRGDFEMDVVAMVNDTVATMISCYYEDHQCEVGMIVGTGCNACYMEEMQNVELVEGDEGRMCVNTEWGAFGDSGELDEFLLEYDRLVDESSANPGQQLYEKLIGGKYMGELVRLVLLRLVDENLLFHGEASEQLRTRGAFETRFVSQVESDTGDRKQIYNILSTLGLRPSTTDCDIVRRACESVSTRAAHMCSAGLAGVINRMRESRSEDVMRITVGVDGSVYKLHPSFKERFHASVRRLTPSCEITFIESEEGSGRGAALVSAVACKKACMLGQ
T1 sequence (Q14397 whole entry, looked up): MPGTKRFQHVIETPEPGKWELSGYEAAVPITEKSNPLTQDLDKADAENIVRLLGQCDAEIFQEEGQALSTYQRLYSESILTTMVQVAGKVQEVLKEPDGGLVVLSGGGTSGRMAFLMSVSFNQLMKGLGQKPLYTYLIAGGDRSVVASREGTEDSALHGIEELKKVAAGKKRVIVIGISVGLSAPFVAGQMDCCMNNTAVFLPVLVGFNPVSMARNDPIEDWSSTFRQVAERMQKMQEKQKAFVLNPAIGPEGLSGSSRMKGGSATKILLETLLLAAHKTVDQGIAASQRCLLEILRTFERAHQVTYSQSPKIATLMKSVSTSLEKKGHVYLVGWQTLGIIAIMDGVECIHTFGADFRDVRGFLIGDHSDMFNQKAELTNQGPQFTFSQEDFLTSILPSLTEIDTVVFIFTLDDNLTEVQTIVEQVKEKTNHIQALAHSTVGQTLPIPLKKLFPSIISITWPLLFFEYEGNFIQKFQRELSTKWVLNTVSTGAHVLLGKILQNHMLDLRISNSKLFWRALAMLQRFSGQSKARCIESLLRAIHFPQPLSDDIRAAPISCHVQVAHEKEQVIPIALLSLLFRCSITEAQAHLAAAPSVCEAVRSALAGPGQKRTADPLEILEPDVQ

C/C=C/c1ccc(O)c(OC)c1
inactive: [1] | [2] -8.93% and -1.72% | [3] 26.3% | [4] -4.69% and 11.4% | [5]

Oc1c(Cl)cc(Cl)c(Cl)c1Cc1c(O)c(Cl)cc(Cl)c1Cl
inactive: [1] | [3] 14.7% | [5]

OC[C@H]1O[C@@H]2O[C@H]3[C@H](O)[C@@H](O)[C@@H](O[C@H]4[C@H](O)[C@@H](O)[C@@H](O[C@H]5[C@H](O)[C@@H](O)[C@@H](O[C@H]6[C@H](O)[C@@H](O)[C@@H](O[C@H]7[C@H](O)[C@@H](O)[C@@H](O[C@H]8[C@H](O)[C@@H](O)[C@@H](O[C@H]1[C@H](O)[C@H]2O)O[C@@H]8CO)O[C@@H]7CO)O[C@@H]6CO)O[C@@H]5CO)O[C@@H]4CO)O[C@@H]3CO
inactive: [1] | [2] -6.08% | [3] 2.64% | [4] -3.67% | [5]

CC(C)(C)CC(C)(C)c1ccc(O)c(-n2nc3ccccc3n2)c1
inactive: [1] | [2] 4.4% | [3] -5.06% | [4] -13.9%

N#C/C(=C1\SCC(c2ccccc2Cl)S1)n1ccnc1 (stereo unspecified)
inactive: [3] 17.4%

CCOC(=O)[C@H](CCc1ccccc1)N[C@@H](C)C(=O)N1[C@H](C(=O)O)C[C@H]2CCCC[C@@H]21
inactive: [6] | [7] | [8] | [9] | [3] -0.763% and -2.8% and 30%

C[N+]12CCC(CC1)C(OC(=O)C(O)(c1ccccc1)c1ccccc1)C2 (stereo unspecified)
inactive: [3] -5.86%

CC1=C(C(=O)O)N2C(=O)[C@@H](NC(=O)[C@H](N)c3ccccc3)[C@H]2SC1
inactive: [3] 2.91%

CCCCOC(=O)CC(CC(=O)OCCCC)(OC(C)=O)C(=O)OCCCC
inactive: [1] | [2] -1.72% | [3] 2.63% | [4] -16.9% | [5]

CCOc1ccc(NC(C)=O)cc1
inactive: [1] | [2] 3.98% and -0.784% | [3] 18.5% | [4] -2.1% and -6.16% | [5]

CCCCC(CC)COC(=O)c1ccc(N(C)C)cc1 (stereo unspecified)
inactive: [1] | [2] 0.308% and -6.35% | [3] 3.36% | [4] 4.36% and -3.29% | [5]

Oc1ccccc1C=NCc1ccccc1
inactive: [3] 0.984%
